The results in this text go back to PubChem BioAssay AID686978 (National Center for Advancing Translational Sciences (NCATS), 2013).

The campaign covered roughly 420,000 compounds. About 64,000 (15%) were called active. Another 27% or so got no clear call; they are omitted. The call rests on the fitted dose curve; in most records, active means well fitted inhibition curve with a large enough effect; inconclusive means small, poorly fitted or top-dose-only effect; inactive means flat fitted curve, though single readings scatter. Not all results are given here. A call without a number means that no potency is given here.
Potency means the concentration at half of the fitted maximal effect.

The assay in a line: qHTS for Inhibitors of human tyrosyl-DNA phosphodiesterase 1 (TDP1): qHTS in cells in absence of CPT. Further: nearly all actives have a fitted effect of over 55% in size. As to conditions: DT40 Tdp1-/- hTDP1 cells, no CPT, ATP luminescence, 48 h; activity change, negative = growth inhibition: at 46.2 µM (top of the series). In short, it runs like this: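 Growth of hTDP1-complemented DT40 Tdp1-knockout cells is measured by ATP luminescence after at least 48 hr compound exposure at 37 °C, with DMSO substituting for the 20 nM CPT used in the parallel screen.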
On the technique in general: Quantitative high-throughput screening tests each substance at several concentrations.
`CCCN(C(=O)COC(=O)CNS(=O)(=O)c1ccc(NC(C)=O)cc1)C1CCS(=O)(=O)C1` (stereo not given): the Potency entry is “inactive”.

For the compound `Cc1ccc(NC(=O)c2ccc(Cl)nc2)cc1S(=O)(=O)N1CCOCC1`, the Potency is 8.2 µM (active).

Take `CN(C)S(=O)(=O)c1ccc(C(=O)N(Cc2cccnc2)c2nc3c(F)cc(F)cc3s2)cc1`: the Potency result was “inactive”.

Consider `CCCSc1nc2c(c(=O)n(C)c(=O)n2C)n1Cc1ccc(C)cc1`, for which the Potency was 16.4 µM (active).

Consider `Cc1ccc(C)c(NC(=O)c2cc(-c3cc(C)cc(C)c3O)n[nH]2)c1`, for which the Potency was 13 µM (active).

Regarding `COc1ccc(O)c(/C=N/N=C/c2cccc([N+](=O)[O-])c2)c1`, the Potency entry was “inactive”.

Turning to `O=C(CCNc1n[nH]c(=O)[nH]c1=O)N/N=C\c1ccc(Br)cc1`, the Potency result is “inactive”.

Consider `O=Cc1ccc(Oc2cccc(C(F)(F)F)c2)nc1`, for which the Potency entry was “inactive”.

On to `COc1ccc(C#Cc2c(-c3ccc(OC)cc3)oc3ccc(-c4ccc5c(c4)OCO5)cc23)cc1`, for which the Potency entry is “inactive”.

Take `NC(=O)c1ccccc1N=Cc1ccc2ccccc2c1`: the Potency was 16.4 µM (active).

Turning to `Cc1ccc(-c2noc(CC(c3ccccc3)c3ccccc3)n2)cc1`, the Potency result is “inactive”.

As to `COc1ccc(Cc2nnnn2CC(=O)O)cc1`, the Potency entry was “inactive”.

Regarding `COc1ccccc1NC(=O)C1CCCN1S(=O)(=O)c1ccc(Cl)cc1` (stereo not given), the Potency is 16.4 µM (active).

Regarding `COCCNC(=S)N1CCN(C)CC1`, the Potency result was “inactive”.

On to `COc1ccc(C2=NOC3(CC(=O)N(c4ccc(Cl)cc4)C3=O)C2)c(OC)c1` (stereo not given), for which the Potency entry is “inactive”.

Regarding `COc1ccccc1N(C)S(=O)(=O)c1ccc(C(=O)NC2CCCCCC2)cc1`, the Potency was 23.1 µM (active).

As to `Cc1c(NC(=O)c2cc(-c3ccc(Cl)s3)nc3ccccc23)c(=O)n(-c2ccccc2)n1C`, the Potency was 16.4 µM (active).

On to `CCn1nnnc1SCC(=O)Nc1ccc(N(C)C)cc1`, for which the Potency entry is “inactive”.

For `Cc1c(Cl)c([N+](=O)[O-])nn1Cc1ccc(C(=O)N/N=C\c2cc(Cl)ccc2O)o1`, the Potency was 4.61 µM (active).

Regarding `Cc1cccc(C)c1NC(=O)Nc1ccccc1-n1ccnc1`, the Potency entry is “inactive”.

Turning to `CC1CCCC(C)N1C(=O)CSc1nnnn1C1CCCC1` (stereo not given), the Potency result was “inactive”.

Turning to `O=C(CN1C(=O)c2ccccc2C1=O)NCc1ccc(C(=O)O)cc1`, the Potency result was “inactive”.

Take `COc1ccc2[nH]c3ccc(OC)cc3c2c1`: the Potency result is “inactive”.

`NC(=O)C1(Nc2ccccc2Cl)CCCC1`: the Potency result is “inactive”.

Take `CCOC(=O)c1c(C)oc2cc(Sc3ccccc3)c(O)c(O)c12`: the Potency was 25.9 µM (active).

Take `COCCNc1nc(-n2nc(C)cc2C)nc2sc3c(c12)CCCC3`: the Potency is 5.17 µM (active).

`Cc1ccc(-n2c(SCC(=O)Nc3ccc4c(c3)OCO4)nnc2-c2ccoc2C)cc1`: the Potency entry was “inactive”.

As for `C=CCn1cc(Cl)cc(C(=O)Nc2ccccc2)c1=O`, the Potency result was “inactive”.

As to `COc1cc(C#Cc2ccc3cc(CCCO)oc(=O)c3c2)cc(OC)c1`, the Potency is 1.03 µM (active).

For `COc1ccc(CCNC(=O)CSc2nnc(CNC(=O)c3cccs3)o2)cc1OC`, the Potency entry was “inactive”.

With `CC(=O)N(OCc1ccc(OC(C)C)c(Cl)c1)C(C)=O`, the Potency entry was “inactive”.

For the compound `Cc1cc(=O)oc(C)c1C(=O)N1CCCCC1`, the Potency entry is “inactive”.

As for `O=C(NCCOc1ccccc1)c1ccccc1F`, the Potency entry is “inactive”.

With `COc1ccc(S(=O)(=O)N(CC(=O)N/N=C/c2ccc(C(=O)O)cc2)Cc2ccccc2)cc1OC`, the Potency result is “inactive”.

Take `O=C(CN1CCOCC1)Nc1cc(Cl)ccc1Cl`: the Potency entry is “inactive”.

On to `O=C(NCc1cccc(Cl)c1)C1=CC=CN2CCS(=O)(=O)N=C12`, for which the Potency result was “inactive”.

With `CC(C[N+](C)(C)C)OC(N)=O` (stereo not given), the Potency result is “inactive”.

In the case of `O=C(COC(=O)c1ccccc1OCCOc1ccccc1)Nc1cccc(Br)c1`, the Potency entry was “inactive”.

For `CCc1ccc2c(c1)cc(CN(C(=S)Nc1ccccc1Cl)C1CC1)c1nnnn12`, the Potency entry is “inactive”.

For the compound `CN(Cc1ccccc1)C(=O)c1cn(C)c2ccc(S(=O)(=O)N3CCCCC3)cc2c1=O`, the Potency result is “inactive”.

On to `COc1ccc(/C=N/n2c(C)cc(C)cc2=O)cc1`, for which the Potency result was “inactive”.

With `CCOC(=O)C(Sc1ncc(C#N)c(N)n1)C(C)C` (stereo not given), the Potency entry is “inactive”.

For the compound `COc1ccccc1/C=C/C(=O)NC1CC2CCC1C2` (stereo not given), the Potency result is “inactive”.

As for `CCN(CC)CCNC(=O)CN1N=C(c2ccc(OC)cc2)CCC1=O`, the Potency entry is “inactive”.

Turning to `CC1(C)CC(=O)C(C=NCCN2CCN(C(=S)Nc3cccc(Cl)c3)CC2)=C(O)C1`, the Potency result is “inactive”.

Regarding `NC(=O)c1cc(S(=O)(=O)NCCCc2ccco2)cs1`, the Potency was 8.2 µM (active).

For `O=C(COC(=O)Cc1ccc(Br)cc1)Nc1c(F)c(F)c(F)c(F)c1F`, the Potency result was “inactive”.

Take `COc1ccc(CNC(=O)c2c(C)cc(=O)oc2C)cc1OC`: the Potency result is “inactive”.

As for `O=C(NCc1ccco1)c1ccc([N+](=O)[O-])cc1Cl`, the Potency entry was “inactive”.

`CCCNC(=O)N1CCN(C(=O)NCCC)CC1`: the Potency entry is “inactive”.

For `Nc1nonc1-n1nnc(C(=O)N/N=C/c2ccc(Cl)cc2)c1-c1ccc2c(c1)OCO2`, the Potency result is “inactive”.

For `Cn1c(=O)c2c(nc(SCCNS(=O)(=O)c3ccccc3)n2C)n(C)c1=O`, the Potency entry is “inactive”.

`COc1ccc(CC(=O)Nc2nnc3n2CCS3)cc1OC`: the Potency entry is “inactive”.

On to `COc1ccc(-c2c(-c3cc(OC)cc(OC)c3)n(C)c3ccc(-c4ccn[nH]4)cc23)cc1`, for which the Potency is 25.9 µM (active).

`COc1ccc(C(=O)Nc2ccc(C(=O)NCC3CCCO3)cc2)c(OC)c1OC` (stereo not given): the Potency entry is “inactive”.

`CC(C)(C)N1C(=O)[C@H]2[C@@H](c3ccc(Br)cc3)N3C(=O)N(c4cccc(Cl)c4)C(=O)[C@@]3(C)[C@H]2C1=O`: the Potency entry was “inactive”.

For the compound `Cc1noc(C)c1-c1nccc(N2CCOCC2)n1`, the Potency result was “inactive”.

For the compound `CC(=O)/C(=N\Nc1ccc(Cl)cc1Cl)Sc1cccc2cccnc12`, the Potency is 4.11 µM (active).

Regarding `COc1cc2c(cc1CNC[C@H]1O[C@@H](n3cnc(C(N)=O)n3)[C@H](O)[C@@H]1O)OCO2`, the Potency entry was “inactive”.

Turning to `Cc1nc(N)sc1N=Nc1c(C)n(C)n(-c2ccccc2)c1=O`, the Potency entry was “inactive”.

Turning to `CC[C@@H](C)[C@H](NC(=O)CCc1c(C)c2cc3c4c(oc3c(C)c2oc1=O)CCCC4)C(=O)O`, the Potency entry was “inactive”.

With `CCN(CC(=O)NCc1cccs1)C(=O)/C=C/c1ccc(C)cc1`, the Potency result was “inactive”.

Turning to `CN(C)CCNC(=O)c1ccc(Cl)c2cc3ccccc3nc12`, the Potency is 0.146 µM (active).

Turning to `CC/C(=N\O)C(C)(C)/[N+]([O-])=C/c1ccc(Br)cc1`, the Potency result was “inactive”.

For `Cc1ccc(NC(=O)COC(=O)CCc2nc3ccccc3n2-c2ccccc2)c(C)c1`, the Potency entry is “inactive”.

As to `CCOc1ccccc1/C=c1\sc2nc(-c3ccco3)nn2c1=O`, the Potency result is “inactive”.

Turning to `CCCCn1c(SCC(=O)N2CCCC2=O)nc2cc(S(N)(=O)=O)ccc21`, the Potency result was “inactive”.

Consider `Cn1nc(C(C)(C)C)c([N+](=O)[O-])c1C(N)=O`, for which the Potency entry was “inactive”.

As to `OCc1ccc(OCCCOc2cccc3cccnc23)cc1`, the Potency result was “inactive”.

For the compound `COc1ccc(C(=O)Nc2cccc(NC(=O)c3ccc(OC)cc3OC)n2)c(OC)c1`, the Potency is 2.59 µM (active).

Regarding `CCOC(=O)c1cc(-c2sc(NC(=O)c3ccccc3)nc2C)n(CCO)n1`, the Potency is 6.51 µM (active).

For the compound `Cn1c(=O)sc2cc(NS(=O)(=O)c3ccc(C(C)(C)C)cc3)ccc21`, the Potency entry is “inactive”.

Turning to `O=C1CCC(CCC(=O)N2CCCC(C(=O)c3ccc(Cl)cc3)C2)=NN1` (stereo not given), the Potency result was “inactive”.

Turning to `Cc1ccc(N(CC(=O)NCC2CCCO2)C(=O)CNS(=O)(=O)c2ccc(Cl)cc2)cc1` (stereo not given), the Potency result was “inactive”.

With `O=S(=O)(NCCS(=O)(=O)N1CCN(c2ccccc2)CC1)c1ccc(F)cc1`, the Potency result was “inactive”.

In the case of `Cc1c(C=O)n(C)n(-c2ccccc2)c1=O`, the Potency entry was “inactive”.

Regarding `Cc1cccc(-c2cnc(C(O)c3cc(C)cc(C)c3)[nH]2)c1` (stereo not given), the Potency result was “inactive”.

As to `CCc1[nH]nc(C(=O)N2CCCC(CNS(=O)(=O)c3cccs3)C2)c1C` (stereo not given), the Potency result was “inactive”.

Consider `O=C(N[C@H]1C/C=C\C(c2ccc(F)cc2)N(Cc2ccccc2)C(=O)C1)OCC1c2ccccc2-c2ccccc21` (stereo not given in full), for which the Potency is 20.6 µM (active).

Consider `CCOC(=O)C1(C)CCCN(C(=O)c2ccc(N(C)C)cc2)C1` (stereo not given), for which the Potency result is “inactive”.

Turning to `CCOC(=O)C1(Cc2ccccc2C)CCCN(S(C)(=O)=O)C1` (stereo not given), the Potency entry is “inactive”.

With `CC1=C(C(=O)N2CCOCC2)CC(CC(=O)NCc2ccco2)C(=O)N1Cc1ccc(F)cc1` (stereo not given), the Potency entry was “inactive”.

For the compound `CN(C)S(=O)(=O)c1cc(C(=O)Nc2ccn(C)n2)c(Cl)cc1Cl`, the Potency result was “inactive”.

Turning to `CC1(c2nnc(-c3ccncc3)o2)CC(c2cccnc2)=NO1` (stereo not given), the Potency result was “inactive”.

On to `CN(C)c1ccc(/C=C/c2c3ccccc3nc3ccccc23)cc1`, for which the Potency was 12.6 µM (active).

Turning to `COCCN(Cc1nc(-c2ccc(C(F)(F)F)cc2)no1)C(C)C`, the Potency entry is “inactive”.

Turning to `COc1ccccc1OCCOc1ccc(/C=N/n2cnnc2)cc1`, the Potency entry was “inactive”.

For `Cc1cnc(C(=O)OCC(=O)NCCCc2ccccc2)cn1`, the Potency entry was “inactive”.

Consider `Cn1cccc1C1(C(F)(F)F)NCCNC1=O` (stereo not given), for which the Potency result was “inactive”.

On to `CN(C)S(=O)(=O)c1cccc(NC(=O)COC(=O)/C=C/c2cccs2)c1`, for which the Potency entry is “inactive”.

For `Cn1c(=O)[nH]c(=O)c2c1nc(CN(Cc1ccccc1)Cc1ccccc1)n2CCN1CCOCC1`, the Potency result is “inactive”.

As to `COc1ccc(-c2cn3c(n2)sc2cc(C(=O)Nc4ccccc4F)ccc23)cc1`, the Potency is 3.66 µM (active).

Turning to `CC(=O)OC(C(=O)NCCc1ccccc1)c1cccnc1` (stereo not given), the Potency result was “inactive”.

For `NC(=O)C1CCN(CC(O)CSc2ccc(F)cc2)CC1` (stereo not given), the Potency entry is “inactive”.

With `COc1ccc(CCNc2nc3c(-c4cccc(F)c4)nnn3c3ccccc23)cc1OC`, the Potency entry was “inactive”.

`Cc1ccc(SCCC(=O)NC(C(C)C)C(C)C)cc1`: the Potency result is “inactive”.

As for `N#C/C(=C\c1cccc(F)c1)c1nc(-c2cc3c(ccc4ccccc43)oc2=O)cs1`, the Potency entry was “inactive”.

On to `O=C(/C=C/c1ccco1)NC(=S)N1CCCCC1`, for which the Potency entry is “inactive”.

In the case of `CCCCCCc1cc2cc(-c3nnc(-c4ccccc4)o3)c(=O)oc2cc1O`, the Potency was 20.6 µM (active).

Turning to `CCN(CC)CCCNC(=O)c1cn(C)c2ccc(S(=O)(=O)N(C)C3CCCCC3)cc2c1=O`, the Potency entry was “inactive”.

With `O=C(COC(=O)c1ccncc1)Nc1ccc2c(c1)OCO2`, the Potency result is “inactive”.

With `CCCCC/C=C/C1=CC(=O)C[C@H](c2ccc(Cl)cc2)C1`, the Potency result was “inactive”.

`C/C(Cc1ccccc1)=N\NC(=O)CNC(=O)c1ccccc1Cl`: the Potency result is “inactive”.

For `CCc1ccccc1NC(=S)Nc1cc(OC)c(NC(=O)C(C)C)cc1OC`, the Potency entry was “inactive”.

For `CSCC(NS(=O)(=O)c1ccc(C)cc1)C(=O)O` (stereo not given), the Potency entry was “inactive”.
